# Source: PubChem BioAssay AID623957 (NMMLSC, 2012)
# The source made the active and inactive calls.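 The calls were made as follows: active = compounds whose fitted half-maximal concentration for lowering the signal is under 100 µM; inactive = the rest.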
# Test: fluorescence change in empty-vector K562 cells, dose response, counter-screen for ABCB6 inhibitor project, cell-based, flow cytometry, cherry pick set 1 (AID 623957)
# Conditions: K562 vector-only cells, 1 h; series mostly up to 100 µM
row,SMILES,outcome
1,CC1CC(C)CN(C(=O)CCc2nnc3ccc(N4CCCCC4)nn23)C1 (stereo not drawn),inactive
2,COC(=O)C(NC(=O)CCc1nnc2ccc(N3CCC(C)CC3)nn12)C(C)C (stereo not drawn),inactive
3,CC1CCN(c2ccc3nnc(CCC(=O)NC(C)C)n3n2)CC1,inactive
4,Cc1cccc(CS(=O)(=O)c2ncc(Cl)c(C(=O)Nc3c(C)cccc3C)n2)c1,inactive
5,CC1CCN(c2ccc3nnc(CCC(=O)N4CCCCC4)n3n2)CC1,inactive
6,CCC(C)NC(=O)CCc1nnc2ccc(N3CCC(C)CC3)nn12 (stereo not drawn),inactive
7,CN1CCN(C(=O)CCc2nnc3ccc(N4CCC5(CC4)OCCO5)nn23)CC1,inactive
8,CC1CCN(c2ccc3nnc(CCC(=O)NCCCOC(C)C)n3n2)CC1,inactive
9,COCCNC(=O)CCc1nnc2ccc(N3CCC(C)CC3)nn12,inactive
10,CCc1ccc(CNC(=O)C2Cc3cc(S(=O)(=O)N4CCCC4)ccc3N2C(C)=O)cc1 (stereo not drawn),inactive
11,CCOC(=O)C(C)NC(=O)CCc1nnc2ccc(N3CCCCC3)nn12 (stereo not drawn),inactive
12,CCCNC(=O)CCc1nnc2ccc(N3CCC(C)CC3)nn12,inactive
13,O=C(CN1CCCCC1)Nc1cccc(Br)c1,inactive
14,CC(C)CCNC(=O)CCc1nnc2ccc(N3CCC(C)CC3)nn12,inactive
15,Cc1cccc(CS(=O)(=O)c2ncc(Cl)c(C(=O)Nc3ccc(F)cc3)n2)c1,inactive
16,Cc1ccc(NC(=O)c2nc(S(=O)(=O)Cc3ccccc3)ncc2Cl)cc1,inactive
17,CC1CCN(C(=O)CCc2nnc3ccc(N4CCC5(CC4)OCCO5)nn23)CC1,inactive
18,CCN1CCN(C(=O)CCc2nnc3ccc(N4CCC5(CC4)OCCO5)nn23)CC1,inactive
